# Among all 48,000 compounds or so, about 13,000 (27%) showed an effect of 50% or more. Some of the results follow.
# Test system: Wolbachia pipientis
# Experiment: Anti-Wolbachia Cell-Based Screen
# Format: functional
# Design: scale not given: in the data most compounds retested in dose-response had high values
# Settings: 5 µM
row,SMILES,Percent Effect [%]
1,CSCCc1n[nH]c2c1CN(S(=O)(=O)c1cn(C)c(C)n1)CC2,5.686
2,Cn1cc(CNCCNC(=O)Cc2ccccc2)c(-c2cccnc2)n1,13.61
3,CN(C)C(=O)N1Cc2nnn(C)c2C(COCC2CC2)C1 (stereo unspecified),7.957
4,Cc1cc(C(=O)N2CCc3nnc(N)cc3C2)c(C)n1C1CC1,6.232
5,CS(=O)(=O)NC1CCN(C(=O)c2ccc(Br)o2)C1 (stereo unspecified),-2.031
6,Cn1ccnc1C(=O)N1C[C@@H]2CCN(c3cnccn3)C[C@@H]2C1.O=C(O)C(F)(F)F,-15.62
7,CS(=O)(=O)c1ccc(NCc2ccc(F)cc2)cn1,-13.54
8,Cn1c(-c2ccccc2Cl)nc2cc(C(=O)NCC3(CO)CC3)cnc21,10.87
9,CC(C)(C)NS(=O)(=O)c1ccc(NC(=O)C2CC2)cc1,-16.45
10,O=C(NCc1cscn1)NC1CCN(c2ncccc2Cl)C1 (stereo unspecified),-8.414
11,CN1CCN(Cc2n[nH]c(=O)n2CC2CCCCC2)CC1,12.01
12,Cc1cc(C)n(CC2CN(CC(=O)Nc3ccncc3)CCO2)n1 (stereo unspecified),89.28
13,COCCCn1ccc(NC2CCSCC2)n1,-2.987
14,Cc1c(C)n(CC(O)CN2CCC(O)CC2)c2c(Cl)cccc12 (stereo unspecified),9.661
15,CCCn1cnc(S(=O)(=O)Nc2cccnc2-n2cccn2)c1,0.1975
16,CN1CCc2ncc(CNc3cc(N(C)C)ncn3)n2CC1.O=C(O)C(F)(F)F,-9.651
17,Cn1ccnc1CN1CCC2(CC1)Cc1ccccc1CNC2=O.O=C(O)C(F)(F)F,103.5
18,Cc1nc(CN2CCCC(N(C)Cc3nc(CC(C)C)no3)C2)no1 (stereo unspecified),-5.621
19,Cc1csc2c(C3CCCN(C(=O)CCCn4cncn4)C3)nc(C)n12 (stereo unspecified),105.3

row,SMILES,Percent Effect [%]
1,CNCc1n[nH]c(=O)n1CC1CCCCC1,9.971
2,CCCS(=O)(=O)N1CCC2(CCCN(c3ncc(F)cn3)C2)C1 (stereo unspecified),14.12
3,CS(=O)(=O)c1cc(Cl)cnc1C1CCN(C(=O)C2CCOCC2)CC1,98
4,Cc1cnc(C(=O)NCC2Cc3ccccc3O2)cn1 (stereo unspecified),-10.72
5,CC(=O)N1CCCn2c(nc(CNS(=O)(=O)C3CC3)cc2=O)C1,-2.795
6,Cc1cc(Cc2cccc(C(F)(F)F)c2)cc(C2CCCNC2)n1 (stereo unspecified),97.1
7,Cc1nc(CN2C(=O)CCC23CCN(Cc2ccccn2)CC3)cs1.O=C(O)C(F)(F)F.O=C(O)C(F)(F)F,113.7
8,CC(C#N)CSc1ccccc1NCC(=O)NCc1ccccc1 (stereo unspecified),17.5
9,CC(C)[C@@H]1CN(C(=O)NCc2ccco2)C[C@H]1NS(=O)(=O)N(C)C,8.904
10,O=C(O)C(F)(F)F.O=C1CC[C@H]2[C@H](CCN2C(=O)C2CCOCC2)N1Cc1ccncc1,25.13
11,COCC1c2nnn(CC3CC3)c2CCN1C(=O)C1CCOCC1 (stereo unspecified),-9.696
12,O=C(NC1=NCCCN1c1ccc(Cl)cc1)c1cccc(Cl)c1,17.77
13,COc1cc(Br)cc(CNC2CCCNC2=O)c1O (stereo unspecified),-10.61
14,CC(C)NC(=O)NCCn1nc(C(F)(F)F)n(C)c1=O,-4.799
15,COCC(=O)N1Cc2ccnn2CC(COCCN(C)C)C1.O=C(O)C(F)(F)F.O=C(O)C(F)(F)F (stereo unspecified),-12.14
16,COc1cccc(C(=O)N2CCN(C(=O)CCCc3cn[nH]c3)CC2)c1,-9.764
17,Cc1nc2sccn2c1CNc1cc(C(=O)O)ccc1F,-0.08043
18,Brc1cnc(NCCCOC2CCOCC2)nc1,-7.222
19,O=C(O)C(F)(F)F.O=C1CC2(CNCCN(C(=O)Nc3ccccc3)C2)CN1 (stereo unspecified),-25.05

row,SMILES,Percent Effect [%]
1,Cc1cccc(C2(O)CCN(C(=O)c3ccccn3)CC2)c1C,8.443
2,CCc1nc(C)c(CN2CCOC(Cc3cccc4ccccc34)C2)[nH]1 (stereo unspecified),10.02
3,NC(=O)CN(C(=O)c1cccc(C(F)(F)F)c1)C1CCCC1,-15.86
4,CC(=O)NCC(=O)N1CCC(c2cncc(Oc3cccnc3)n2)CC1,94.92
5,Cc1nc(CN2CCCC(CCc3ccccc3C)C2)c[nH]1 (stereo unspecified),4.75
6,CC(=O)N(CCc1nc(-c2cc(C(N)=O)co2)cs1)C(C)C,-2.269
7,c1cncc(CN2CCC(c3ccnc4nccn34)C2)c1 (stereo unspecified),122.6
8,O=C(N[C@H]1CC[C@H](O)CC1)c1ccc2nc(-c3ccccc3)cn2c1,-19.25
9,CC(C)n1nc(CN2CCCC2=O)c2c1CN(C(=O)c1ccno1)C2,92.04
10,NC(=O)Cn1nc(-c2ccccc2F)ccc1=O,144.8
11,Cn1ncc(N2CCOC(CCNC(=O)NC(C)(C)C)C2)cc1=O (stereo unspecified),101.8
12,Cc1nc(C)n(CC2CCCN(CCOc3ccc(F)cc3)C2)n1 (stereo unspecified),98.89
13,N#Cc1cccc(NS(=O)(=O)c2ccc(C(=O)O)cc2F)c1,100.6
14,O=C(NCC1CCOC1)c1ccc(-c2ccccc2)[nH]c1=O (stereo unspecified),96.09
15,COCCOCC(=O)NC(C#N)c1c(F)cccc1Cl (stereo unspecified),-1.788
16,Cc1cnn(CC2CCCN2CC(=O)N(C)Cc2ccc(C)o2)c1 (stereo unspecified),15.94
17,CCCc1nc(C(C)(C)NC(=O)c2ccnn2C)no1,9.786
18,O=C(O)C(F)(F)F.O=C(c1nc2c(o1)CN(CC1CCC1)C2)N1CCCC1,1.201

# Source: ChEMBL document CHEMBL3988442, “University of Dundee, Small-Polar-MMV Screening Library” (2021)
